Data taken from PubChem BioAssay (NCATS).
“And” between values parts separate entries of the source, which are not always exact repeats. Equal values may be shown once. Inconclusive results are not listed. Where a call stands in place of a potency, no number is given. The source made the active and inactive calls. Unless noted, the call rests on the fitted dose curve; in most records, active means well fitted curve in the direction sought with a large enough effect; inconclusive means small, poorly fitted or top-dose-only effect, or another doubt; inactive means no such curve, though single readings can be large; an effect the other way counts as inactive or inconclusive.

Experiments:
[1] = biological target: Cytochrome P450 3A4 (Homo sapiens) (UniProt P08684); experiment: qHTS Assay for Inhibitors and Substrates of Cytochrome P450 3A4 (AID 884); further: nearly all actives have a fitted effect of over 50% in size
Method in brief: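 20 nM human CYP3A4 with 25 uM Luciferin-PPXE (at KM) in 200 mM KPO4, preincubated 10 min with compound; NADPH regeneration started a 60 min RT reaction. Luciferin detected by luminescence, normalized to 57 uM ketoconazole as full inhibition.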

[2] = Confirmation and Secondary Assay for Modulators of Hemoglobin Beta Chain Splicing at IVS2 654 locus (AID 910);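 further: HeLa cells stably carrying EGFP split by mutant beta-globin IVS2-654 intron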
Method in brief: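 HeLa cells stably expressing EGFP interrupted by β-globin IVS2-654 intron, seeded overnight in Opti-MEM/2% FCS, then treated 2 days at 37 °C. Restored splicing read as total peak GFP intensity per well by laser scanning cytometry (488 nm excitation, 500–520 nm emission); 500 nM antisense PNA as control.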

[3] = qHTS Assay for Lipid Storage Modulators (AID 1519; calls by dose curve); settings: Drosophila S3 cells, BODIPY lipid droplet/cell ratio, laser cytometry, cells loaded with oleic acid; for activity change, negative = inhibition: at 57.5 µM (top of the series)
Method in brief: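 Cells seeded at 5,000 per well were treated with compounds over a concentration series and loaded with oleic acid (400 uM, as added). Lipid droplet fluorescence (488 nm excitation, 500-530 nm channel) was read by laser-scanning cytometry and normalized to 20 uM Triacsin C.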

[4] = biological target: Ubiquitin carboxyl-terminal hydrolase 1 (Homo sapiens) (UniProt O94782); experiment: Inhibitors of USP1/UAF1: Pilot qHTS (AID 504865); further: nearly all actives have a fitted effect of over 35% in size; further: potency means the concentration at half of the fitted maximal effect;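 on activity change, negative = inhibition: rhodamine fluorescence freed from ubiquitin-rhodamine substrate followed over time; top concentration of the series differs between compounds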
Method in brief: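 USP1/UAF1 complex at 1 nM preincubated 15 min at room temperature with compound, then Ub-Rho substrate added at 150 nM final. Fluorescence (480/540 nm) read kinetically in 50 mM HEPES pH 7.8, 0.5 mM EDTA, 1 mM TCEP, 0.1 mg/ml BSA, 0.01% Tween-20.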

[5] = Confirmation and Secondary Assay for Modulators of Hemoglobin Beta Chain Splicing at IVS2 705 locus (AID 930);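 further: HeLa cells stably expressing the EGFP-705 splicing reporter; GFP fluorescence per well restored by corrected splicing of the IVS2-705 intron in EGFP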
Method in brief: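 HeLa IVS2-705 EGFP reporter cells, 500/well, compound 2 d at 37C; correct splicing yields fluorescent EGFP. Control: 500 nM antisense PNA. Read-out: total peak GFP intensity.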

[6] = biological target: Cytochrome P450 3A4 (Homo sapiens) (UniProt P08684); experiment: qHTS Assay for Activators of Cytochrome P450 3A4 (AID 885); further: nearly all actives have a fitted effect of over 65% in size
Method in brief: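 Human CYP3A4 (20 nM) with Luciferin-PPXE at 25 uM (its KM) in 200 mM KPO4; 10 min compound preincubation, then NADPH regeneration and 60 min reaction at RT. Luciferin read by luminescence; normalized to 57 uM ketoconazole full inhibition.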

[7] = measured here: cell count channel max response
[8] = measured here: lipid channel max response

Chain of Ubiquitin carboxyl-terminal hydrolase 1 (Homo sapiens) (O94782 whole entry, looked up): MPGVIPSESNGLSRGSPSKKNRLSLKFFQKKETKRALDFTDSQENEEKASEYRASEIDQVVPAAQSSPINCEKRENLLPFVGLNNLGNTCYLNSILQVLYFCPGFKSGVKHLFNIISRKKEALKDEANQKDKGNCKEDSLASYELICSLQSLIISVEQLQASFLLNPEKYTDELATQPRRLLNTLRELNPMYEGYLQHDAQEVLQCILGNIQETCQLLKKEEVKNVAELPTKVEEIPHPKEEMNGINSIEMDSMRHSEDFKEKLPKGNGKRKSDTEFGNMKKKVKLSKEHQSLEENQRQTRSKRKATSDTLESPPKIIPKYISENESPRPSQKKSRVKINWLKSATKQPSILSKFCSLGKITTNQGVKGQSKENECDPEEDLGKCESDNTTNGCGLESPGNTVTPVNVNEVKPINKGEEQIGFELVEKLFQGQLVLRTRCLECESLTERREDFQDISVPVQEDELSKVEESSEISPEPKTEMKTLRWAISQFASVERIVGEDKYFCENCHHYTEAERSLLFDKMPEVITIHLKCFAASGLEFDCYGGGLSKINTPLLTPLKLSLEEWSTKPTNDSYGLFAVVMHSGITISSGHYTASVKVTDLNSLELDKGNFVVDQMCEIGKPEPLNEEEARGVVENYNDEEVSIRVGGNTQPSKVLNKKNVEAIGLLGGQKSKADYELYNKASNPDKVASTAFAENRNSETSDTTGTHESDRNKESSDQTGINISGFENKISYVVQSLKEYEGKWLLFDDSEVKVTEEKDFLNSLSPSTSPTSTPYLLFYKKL
Chain of Cytochrome P450 3A4 (Homo sapiens) (P08684 whole entry, looked up): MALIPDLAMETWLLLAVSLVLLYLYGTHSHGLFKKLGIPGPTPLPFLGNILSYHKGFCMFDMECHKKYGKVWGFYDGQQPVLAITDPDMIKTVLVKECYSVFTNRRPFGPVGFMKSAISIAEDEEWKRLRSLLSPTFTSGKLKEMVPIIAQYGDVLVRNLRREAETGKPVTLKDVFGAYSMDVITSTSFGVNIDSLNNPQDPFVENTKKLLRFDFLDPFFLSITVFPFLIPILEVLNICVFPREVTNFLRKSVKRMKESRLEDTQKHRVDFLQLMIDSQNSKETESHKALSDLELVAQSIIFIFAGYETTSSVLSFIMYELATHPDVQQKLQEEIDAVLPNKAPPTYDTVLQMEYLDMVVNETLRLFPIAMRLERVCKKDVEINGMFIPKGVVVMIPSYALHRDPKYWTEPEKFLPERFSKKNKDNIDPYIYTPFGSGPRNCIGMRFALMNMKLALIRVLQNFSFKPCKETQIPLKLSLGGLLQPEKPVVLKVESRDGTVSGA

SMILES | Potency [1] | Potency [2] | activity change, negative = inhibition [3] | max response [3, 7] | max response [3, 8] | Potency [4] | Potency [5] | Potency [6]
CC(=O)C1CCC2C3CCC4CC(O)CCC4(C)C3CC(O)C12C (stereo not given) | inactive | inactive | -2.59% (inactive) | 3.25% | 2.61% | inactive | – | –
C[C@@]12CCC(Cl)C[C@H]1CCC1C2CC[C@]2(C)C(=O)CCC12 (stereo not given in full) | inactive | inactive | 8.24% (inactive) | 9.07% | 21.6% | inactive | inactive | –
CCOC(=O)C1C(C=C(C)C)C1(C)C (stereo not given) | inactive | inactive | 2.84% (inactive) | -1.43% | 3.02% | inactive | inactive | –
CCC(N)C(O)c1ccc(O)c(O)c1 (stereo not given) | inactive | inactive | 5.92% (inactive) | 7.01% | 16.7% | inactive | inactive | –
COc1cc2c3cc1Oc1c(OC)c(OC)cc4c1C(Cc1cccc(c1)Oc1ccc(c(O)c1)CC3N(C)CC2)N(C)CC4 (stereo not given) | inactive | inactive | 6.04% (inactive) | 15.8% | 22.7% | inactive | – | –
OCC1CCCN2CCCCC12 (stereo not given) | inactive | inactive | 1.09% (inactive) | -1.96% | 1.94% | inactive | – | –
CC1(C)N([O-])[N+](=O)C1(C)Br (stereo not given) | inactive | inactive | 1.13% (inactive) | -4.64% | -5.74% | inactive | inactive | –
COc1ccc(/C=C/c2cc(O)cc(O)c2)cc1 | inactive | inactive | 4.7% (inactive) | 1.7% | 6.07% | inactive | inactive | –
CNC(=O)O/N=C(/C)SC | inactive | inactive | 3.26% (inactive) | 16.3% | 20.1% | inactive | inactive | –
NC(CO)Cc1ccccc1 (stereo not given) | – | inactive | 8.6% (inactive) | 17.3% | 29% | inactive | inactive | –
COc1ccc2c(c1)[C@@]13CCCCC1[C@@H](C2)N(C)CC3 (stereo not given in full) | – | inactive | 7.37% (inactive) | 4.27% | 15.7% | inactive | inactive | –
CCCCC/C=C\C/C=C\C/C=C\C/C=C\CCCC(=O)O | – | – | -9.9% (inactive) | 20.2% | 8.84% | 50.1 µM (active) | – | inactive
CCN1C[C@]2(COC)C(O)C[C@H](OC)[C@@]34C5C[C@]6(O)C(OC)C(O)[C@](OC(C)=O)(C5C6OC(=O)c5ccccc5)C(C(OC)C23)C14 (stereo not given in full) | inactive | – | 4.84% (inactive) | 13.6% | 24% | inactive | inactive | –
CCN1C[C@@]2(C)CC[C@@H](OC)[C@@]34C2C(O)[C@@]2(OCO[C@]25CC(OC)C2C[C@@]3(O)C5C2O)C14 (stereo not given in full) | – | inactive | 2.86% (inactive) | 1.33% | 4.66% | inactive | inactive | inactive
C[C@]12CCC3C(CC[C@]4(O)CC(O)CC[C@@]34C=O)[C@]1(O)CCC2C1=CC(=O)OC1 (stereo not given in full) | – | inactive | -3.74% (inactive) | 12.5% | 11% | inactive | inactive | –
O=c1ccc2cc(O[C@H]3OC(CO)C(O)C(O)C3O)c(O)cc2o1 (stereo not given in full) | – | inactive | 5.45% (inactive) and 5.34% (inactive) | 5.76% and 15.4% | 15.3% and 32.6% | inactive | inactive | –
COc1cc2c(cc1OC)[C@@H]1C(=O)c3ccc(O)c(CC=C(C)C)c3OC1CO2 (stereo not given in full) | inactive | – | 7.74% (inactive) | 14.6% | 25.6% | inactive | inactive | –
C[C@@]12CCC(O)C[C@H]1CCC1C2CC[C@]2(C)C(=O)CCC12 (stereo not given in full) | – | inactive | 1.65% (inactive) | 7% | 9.46% | inactive | inactive | inactive
CC1=C2C3OC(=O)C(C)C3CC[C@@]2(C)C=CC1=O (stereo not given in full) | – | inactive | 1.14% (inactive) | 15.1% | 16.8% | inactive | – | inactive
CNC(=O)Oc1cccc2c1OC(C)(C)C2 | – | inactive | 4.9% (inactive) | 5.85% | 6.59% | inactive | inactive | –
CC(=O)OC1C2C(OC(=O)Cc3ccccc3)C(C)CC2(OC(C)=O)C(=O)/C(C)=C/C2C(CC[C@@]13CO3)C2(C)C (stereo not given in full) | – | – | -0.982% (inactive) | -2.07% | -2.51% | inactive | inactive | inactive
CN1CCc2cc3c(cc2C1O)OCO3 (stereo not given) | – | inactive | 7.6% (inactive) | 9.52% | 18.6% | inactive | – | –
CC1C(=O)OC2O[C@]3(C)CC[C@H]4C(C)CCC1[C@]24OO3 (stereo not given in full) | – | inactive | 8.3% (inactive) | 8.98% | 23.7% | inactive | inactive | –
CC(=O)OC1CC[C@]2(C)C(CCC3C2CC[C@]2(C)C(C4=CC(=O)OC4)C(OC(C)=O)CC32O)C1 (stereo not given in full) | inactive | – | 6.45% (inactive) | 1.24% | 14.6% | inactive | inactive | –
